Shn3 3UTR inh – reduces Shn3 3'UTR luciferase signal in osteoblasts | Clone20 osteoblast Shn3 3'UTR firefly luciferase, 24 h | inhibition, % at 12.5 µM | 0.52% of 360,000 active;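 active = mean inhibition of at least 75% with every replicate also reaching 75%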;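 also: 0% = median of neutral control wells and 100% = pilot-screen positive control compound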
Peg3 prom inh – Peg3 promoter activity inhibition | HeLa PEG-Prom luciferase reporter, luminescence, overnight | inhibition, % at 20 µM | 1.7% of 360,000 active | AID 588405;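 active = inhibition of at least 50% at 20 µM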
PAX8 inh HTS – inhibitors of PAX8 transcriptional activity in RMG-I cells; RMG-I TPO-luciferase reporter, SteadyGlo, 24 h; 1.2% of 360,000 active; inhibition, % at 12.6 µM;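 active = mean replicate inhibition at least 60% with every replicate also reaching 60%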;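 also: luciferase light reporting Pax8 driven TPO promoter activity; plate controls were median of neutral control wells for no effect and mitoxantrone controls for full effect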
MITF TRPM1 inh – MITF TRPM1 promoter inhibition in SK-MEL-5 cells; 0.83% of 330,000 active; inhibition, % at 12.5 µM; SK-MEL-5 TRPM1 promoter luciferase, 24 h;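 active = mean inhibition across replicates of 60% or more, whatever share of single replicates reaches that level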
HIF-2a block – HIF-2a inhibition; 0.72% of 360,000 active; AID 624352; inhibition, % at 18.8 µM; 786-0 RCC cells HIF-2a reporter, luciferase luminescence, overnight;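 active = inhibition of the luminescence signal of 40% or more relative to plate controls, in a single-dose primary screen at 18.75 µM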
EBV LMP1 NFkB – Epstein-Barr LMP1 NF-kappaB reporter inhibition | LMP1-induced NF-kappaB luciferase reporter cells, luminescence | inhibition, % at 12.5 µM | 0.69% of 350,000 active; in the data active = inhibition above about 41%;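 also: 0% = neutral control wells and 100% = reference inhibitor control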
Mdm2-MdmX confirm – confirmation of inhibitors of human Mdm2/MdmX interaction, set 2; inhibition, % at 8 µM; SaOS-2 split-luciferase Mdm2/MdmX complementation, luminescence; shares compounds with HIF-2a block; 99% of 740 active;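 active = mean inhibition of the luminescence signal across two replicates at or above 26 percent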
Target sequence (O15151 whole entry, looked up): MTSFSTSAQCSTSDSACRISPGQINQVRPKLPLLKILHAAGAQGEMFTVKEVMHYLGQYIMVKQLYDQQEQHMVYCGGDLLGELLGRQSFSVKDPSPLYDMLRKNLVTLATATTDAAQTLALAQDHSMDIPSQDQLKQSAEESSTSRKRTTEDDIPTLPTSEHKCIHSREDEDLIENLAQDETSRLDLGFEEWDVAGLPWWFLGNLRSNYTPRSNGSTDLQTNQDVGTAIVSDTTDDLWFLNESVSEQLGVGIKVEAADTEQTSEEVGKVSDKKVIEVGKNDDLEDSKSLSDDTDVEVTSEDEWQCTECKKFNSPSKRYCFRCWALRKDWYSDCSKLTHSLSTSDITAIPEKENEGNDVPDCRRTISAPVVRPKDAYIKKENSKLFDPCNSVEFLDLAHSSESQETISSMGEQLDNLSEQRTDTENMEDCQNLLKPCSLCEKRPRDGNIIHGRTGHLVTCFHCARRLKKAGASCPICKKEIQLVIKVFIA
Target sequence (Q00987 whole entry, looked up): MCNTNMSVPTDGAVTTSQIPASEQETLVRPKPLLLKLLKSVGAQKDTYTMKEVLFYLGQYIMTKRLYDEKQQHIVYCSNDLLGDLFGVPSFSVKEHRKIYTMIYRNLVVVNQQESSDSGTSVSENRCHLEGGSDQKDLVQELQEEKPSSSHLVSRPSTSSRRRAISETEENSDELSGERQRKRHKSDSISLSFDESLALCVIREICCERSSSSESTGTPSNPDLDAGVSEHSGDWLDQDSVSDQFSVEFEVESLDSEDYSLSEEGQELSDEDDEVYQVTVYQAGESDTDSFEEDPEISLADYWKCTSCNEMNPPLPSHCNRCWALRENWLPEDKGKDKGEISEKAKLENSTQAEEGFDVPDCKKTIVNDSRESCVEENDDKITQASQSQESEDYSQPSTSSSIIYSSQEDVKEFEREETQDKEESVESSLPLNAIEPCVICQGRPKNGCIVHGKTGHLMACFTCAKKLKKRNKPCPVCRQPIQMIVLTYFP
HIF-2a conf – confirmation of HIF-2a inhibitors | 786-0 RCC cells, HIF-2a luciferase reporter luminescence, overnight | shares compounds with HIF-2a block | inhibition, % at 18.8 µM | 56% of 1,800 active;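 active = mean inhibition across four replicates of at least 40 percent at the single tested concentration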
HIF-1a cs – HIF-1a inhibition counter-screen for HIF-2a hits; inhibition, % at 18.8 µM; AID 651589; shares compounds with HIF-2a block; 72% of 1,800 active; MiaPaCa-2 HIF-1a luciferase reporter, desferoxamine, overnight;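 active = mean inhibition of the reporter signal across four replicates at the single tested dose of 50% or more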
An asterisk follows results filed as active; . = no result given. The list is not random: actives were taken first. Their share in the collection is about 2.8%.

SMILES	Shn3 3UTR inh	Peg3 prom inh	PAX8 inh HTS	MITF TRPM1 inh	HIF-2a block	EBV LMP1 NFkB	HIF-2a conf	HIF-1a cs	others
O=C(/C=C/c1ccc(S(=O)(=O)NCc2ccco2)cc1)NCc1ccccc1Cl	2	7	0	-4	42*	-5	-2	15
O=C(c1cc(C2CC2)nc2ccc(Br)cc12)N1N=C(C(F)F)CC1(O)C(F)F (stereo not given)	1	60*	35	8	57*	-15	35	65*
COc1ccc([C@H]2C[C@H](n3cc(-c4ccc(F)cc4)nn3)[C@@H](O)CN2Cc2cccs2)cc1	-20	10	11	.	8	5	.	.
CCOC(=O)c1c(C)[nH]c(C(=O)Nc2ccc(NC(C)=O)cc2)c1C	22	2	11	16	88*	-2	96*	84*
CCCC(=O)Nc1ccc2c(c1)C(=O)N(C)[C@H]1CC[C@H](CC(=O)NCCCN(C)C)O[C@@H]1CO2	.	.	3	.	.	.	.	.
C[C@@H]1CCCCO[C@H](CN(C)C(=O)Cc2ccccc2)[C@@H](C)CN([C@@H](C)CO)C(=O)c2cc(NC(=O)CCCN(C)C)ccc2O1	.	.	6	.	.	.	.	.
CC1CC(C)C(=NNC(N)=O)C(C(O)CC2CCC(=O)NC2=O)C1 (stereo not given)	11	37	51	13	49*	25	19	41
COC(=O)C[C@@H]1C=C[C@H](NC(=O)Nc2ccc(C(F)(F)F)cc2)[C@H](CO)O1	.	.	-6	.	.	.	.	.
CCCN1[C@@H]2c3ccc(-c4ccccc4OC)c(=O)n3C[C@@H]2[C@@H](CO)[C@@H]1C(=O)N1CCCCC1	.	.	1	.	.	.	.	.
O=C(NCC1CCCO1)c1c(O)c2cccc3c2n(c1=O)CC3 (stereo not given)	-10	5	.	3	-50	-6	.	.	Mdm2-MdmX confirm=71*
NC(N)=NN=C(c1ccc(F)cc1)c1ccc(C(F)(F)F)cc1	-11	99*	95*	103*	41*	-10	34	86*
Cc1c(Cl)sn(-c2ccc(Cl)cc2)c1=O	91*	108*	33	97*	48*	11	.	.	Mdm2-MdmX confirm=102*
CC(=O)N1CCN(c2ccc(NC(=O)c3ccc([N+](=O)[O-])o3)cc2Cl)CC1	96*	101*	102*	95*	88*	-26	52*	83*
O=C(C[n+]1cc(-c2ccccc2)n2c1CCC2)N1c2ccccc2Sc2ccccc21	-2	-10	57	17	-7	10	.	.
COCC(=O)Nc1ccc2c(c1)C(=O)N(C)[C@H]1CC[C@@H](CC(=O)NCc3ccc(OC)cc3)O[C@H]1CO2	.	.	-9	.	.	.	.	.
CC(C)NC(=O)Nc1ccc2c(c1)C(=O)N([C@H](C)CO)C[C@@H](C)[C@@H](CN(C)C(=O)NC1CCCCC1)OCCCC[C@@H](C)O2	.	.	-22	.	.	.	.	.
O=C(Nc1ccncc1)c1ccc(Cl)c(S(=O)(=O)N2CCc3ccccc32)c1	89*	45	49	38	50*	13	-7	8
CCSCCc1nnc(NC(=O)Nc2cccc(C(F)(F)F)c2)s1	43	11	106*	67*	9	5	.	.	Mdm2-MdmX confirm=98*
O=C(N[C@H]1CC[C@H](CCNS(=O)(=O)c2ccc(F)cc2)O[C@H]1CO)C1CCOCC1	.	.	0	.	.	.	.	.
COc1ccc(C(C(=O)NC2CCCCC2)N(C(=O)CCl)c2ccc(Cl)cc2)cc1 (stereo not given)	94*	74*	.	79*	27	17	.	.	Mdm2-MdmX confirm=98*
Cc1nn(C)c(Cl)c1CN1CCC(CO)(CC2CCCCO2)CC1 (stereo not given)	-12	2	2	0	7	3	.	.
CC1(C)Cc2c(sc3nc(SCC(=O)O)nc(N)c23)CO1	-7	0	-10	-9	15	-5	.	.
Cc1noc(C)c1NC(=O)Nc1cccc2c1O[C@H](CN(C)Cc1ccc(C(F)(F)F)cc1)[C@@H](C)CN([C@@H](C)CO)C2=O	.	.	9	.	.	.	.	.
N#Cc1ccccc1S(=O)(=O)N1CCN(c2nc(-c3ccccc3)nc3ccccc23)CC1	-18	-19	-10	.	-49	-10	.	.
CCNC(=O)C[C@H]1CC[C@H]2[C@@H](COC[C@H](O)CN2C(=O)C2CCOCC2)O1	.	.	-7	.	.	.	.	.

Screens (PubChem BioAssay)
